Screens (PubChem)
HSD17B inhib – inhibitors of human HSD17B10 dehydrogenase | 75,000 tested, 7.6% active | recombinant HSD17B10, NADH fluorescence kinetic | Potency, µM (doses to about 57.1 µM), actives largely listed as inhibitors | Q99714;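 note: the protocol describes HADH2 (HSD17B10) and not the HSD17B4 of the title; nearly all actives have a fitted effect of over 70% in size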
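20 nM HADH2, pH 9.0 Tris/Tween; cpd preinc 15 min RT; start w/ 1 mM NAD+ + 90 uM b-hydroxybutyryl-CoA; kinetic fluor ex360/em450 q30s x 4 min; delta last-first.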
CRE Fsk mod – CRE-bla signaling modulation under forskolin stimulation | CHO CRE-bla reporter (cAMP response element driving beta-lactamase), forskolin EC10, beta-lactamase ratio | Potency, µM (series often up to 38.2 µM), usual class: activators | 71,000 tested, 2.5% active; active = well fitted activation curve with a large enough effect in the signal ratio, with a control signal flat, not every such curve was filed as active; inconclusive = small, poorly fitted or top-dose-only effect, or effect the other way, or a change in a side signal; the % refers to the signal ratio
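Modulation of forskolin signalling: compounds in titration series added with EC10 NKH 477 to CHO cells carrying a CRE-driven beta-lactamase reporter, 3 h, 37C. CCF4 FRET ratio (460/530 nm, ex 405 nm) gives %activity and AC50.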
HADH2 inhib – HADH2 (human) dehydrogenase inhibition | recombinant HADH2, NADH fluorescence, beta-hydroxybutyryl-CoA | Potency, µM (highest dose often 57.1 µM), usual class: inhibitors | 73,000 tested, 3.4% active | Q99714; note: nearly all actives have a fitted effect of over 60% in size
Target sequence (Q99714 whole entry, looked up, one chain of several): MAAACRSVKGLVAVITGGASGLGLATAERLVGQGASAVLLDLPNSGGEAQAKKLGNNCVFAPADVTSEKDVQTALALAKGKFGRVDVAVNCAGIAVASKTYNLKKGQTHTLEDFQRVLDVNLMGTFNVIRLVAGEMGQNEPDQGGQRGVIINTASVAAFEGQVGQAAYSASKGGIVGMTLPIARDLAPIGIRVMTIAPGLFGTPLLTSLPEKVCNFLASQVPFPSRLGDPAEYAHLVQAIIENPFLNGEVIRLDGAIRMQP
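His-tagged recombinant enzyme from E. coli, 20 nM, preincubated 15 min RT with compound; reaction started with 1 mM NAD+ and 90 uM beta-hydroxybutyryl-CoA in 100 mM Tris-HCl pH 9.0. NADH fluorescence (ex 360/em 450) read over 4 min; last-minus-first difference.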
4MU fluor – compound fluoresces in the 4-MU spectral region; compound autofluorescence, 340/450 nm, 4-MU equivalents; hits give high values; 59,000 tested, 11% active; max dye-equivalent concentration, M; in the data active = max dye-equivalent concentration above about 10 nM; inconclusive = mostly about 1.1 nM to 9.6 nM
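Intrinsic fluorescence at 340/450 nm (ex/em) was read after 15 min at room temperature in pH 8.0, 100 mM Tris. Each compound concentration expressed as 4-MU-equivalent concentration from a six-point 4-MU standard series on each plate.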
AID923 – qHTS Assay for Allosteric/Competitive Inhibitors of Caspase-1: Spectroscopic Profiling in AFC Spectral Region. compound fluorescence, AFC spectral region (405/520 nm). Potency, µM (highest dose often 57.5 µM), usual class: activators. 75,000 tested, 1.1% active. AID 923, 2007
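Compound autofluorescence profiled at 405 nm ex/520 nm em during kinetic caspase 1 run (50 nM enzyme, 5 uM Ac-WEHD-AFC, HEPES pH 7.5, 10 mM DTT). Titration up to 57 uM; baseline from regression intercept, normalized to AFC standard curve.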
A350 autofl – A350 region autofluorescence | max dye-equivalent concentration, M | 59,000 tested, 11% active | Compound autofluorescence, 340/450 nm, Alexa 350 dye-equivalents; hits give high values | AID 590; in the data active = max dye-equivalent concentration above about 10 nM; inconclusive = mostly about 1.1 nM to 9.6 nM
Numbers stand for hits; . = inactive; ? = inconclusive; / = no result shown; [ ] = another dose, or the depositor's remark. A selection: hits, their analogues and other compounds. The true share with any hit is near 14%. Unless noted, calls come from the whole dose curve; as a rule, active = well fitted curve in the direction sought with a large enough effect; inconclusive = small, poorly fitted or top-dose-only effect, or another doubt; inactive = no such curve, though single readings can be large; an effect the other way counts as inactive or inconclusive.

SMILES	HSD17B inhib	CRE Fsk mod	HADH2 inhib	4MU fluor	AID923	A350 autofl
C=CCn1c(N)c(C(=O)N2CCN(C)CC2)sc1=S	.	.	25µM	.	.	.
O=C(O)C1CCN(c2nc(-c3ccccc3)nc3c2oc2ccccc23)CC1	.	?	.	?	.	?
C=CCOC(=O)c1[nH]c2c(c1C)C(=O)CC(c1ccco1)C2 (stereo unspecified)	.	0.5µM	.	/	.	/
COc1cccc2oc(-c3ccccc3)cc(=O)c12	?	/	/	/	.	/
COCCOC(=O)c1[nH]c2c(c1C)C(=O)CC(c1cc(OC)ccc1OC)C2 (stereo unspecified)	.	?	.	/	.	/
CCOc1cc(C)c(S(=O)(=O)Nc2ccc(Cl)cn2)cc1C	.	.	.	.	.	?
CC(C)(C)N1C(=O)[C@H]2[C@H]3[C@H](O)[C@H](O)C/C(=N/OC[C@@H](O)COCc4ccco4)[C@@H]3CC[C@@H]2C1=O	.[11.4 µM]	/	.[11.4 µM]	/	.[11.5 µM]	/
COc1cc(C2SCCCCCCCCCCSC(c3ccc(O)c(OC)c3)SCCCCCCCCCCS2)ccc1O (stereo unspecified)	.[11.4 µM]	.[7.6 µM]	.[11.4 µM]	.	.[11.5 µM]	.
c1ccc(-c2nc3nonc3c3nc4ccccc4n23)cc1	32µM	.	?	9.2e-08M	.	7.3e-08M
CC(=O)OCC1OC(n2cnc3c(Cl)nc(Cl)nc32)C(OC(C)=O)C1OC(C)=O (stereo unspecified)	.	/	/	/	.	/
COc1cccc(-c2ccc(-c3noc(-c4ccccc4F)n3)c(OC)n2)c1	31.6µM	.	15.8µM	5.15e-08M	.	4.22e-08M
Cc1nc2c3c(-c4ccccc4)c(-c4ccccc4)oc3ncn2n1	?	?	.	1.3e-08M	.	1.6e-08M
O=C(CC(=O)N1CCN(c2ccccn2)CC1)Nc1ccc2nc3n(c(=O)c2c1)CCCCC3	?	7.9µM	.	/	.	/
CCOC(=O)c1c(NC(=O)c2nn(CC)cc2Br)sc2c1CCCCC2	5µM	.	32µM	1.9e-07M	.	1.8e-07M
COc1ccc2oc(-c3ccc(O)cc3)cc(=O)c2c1	.	16µM	.	.	.	?
CCC1=C2CC[C@H]3C(=O)N(CC(=O)OC)C(=O)[C@H]3[C@H]2[C@@]2(Cc3ccccc3)C(=NCCOC)OC(=O)N2C1=O	.	/	/	/	.	/
CN1C(=O)c2ccc(N(C)C)cc2C1=O	/	/	/	.	/	.
COc1ccc(NS(=O)(=O)c2ccc(OCC(=O)N3CCCC3)cc2)cc1	.	.	.	.	.	?
O=c1c2ccccc2nc2c3ccccc3c(N3CCOCC3)nn12	.	?	.	3.6e-08M	.	3.7e-08M
NC(N)=NC(N)=Nc1ccc(C(=O)O)cc1	.[11.4 µM]	.[7.6 µM]	.[11.4 µM]	.	.[11.5 µM]	.
COc1ccccc1-c1cc(=O)c2cccc(OC)c2o1	25µM	/	/	/	.	/
COc1ccc(CCn2c(C)cc(C(=O)CSc3nnc(N)s3)c2C)cc1	.	.	.	.	.	.
COc1ccc(OC)c(C2CC(=O)c3c([nH]c(C(=O)OC(C)C)c3C)C2)c1 (stereo unspecified)	.	3.2µM	.	/	.	/
CCOC(=O)Nc1sc2c(c1C(=O)OCC)CCC2	.	.	.	.	.	.
CC1c2[nH]c3ccccc3c2CCN1C(=O)Nc1ccccc1 (stereo unspecified)	.	?	.	1.2e-07M	.	1.3e-07M
SMILES	HSD17B inhib	CRE Fsk mod	HADH2 inhib	4MU fluor	AID923	A350 autofl
CC(C)COC(=O)C(C#N)c1nc2ccccc2nc1N1CCN(Cc2ccc3c(c2)OCO3)CC1 (stereo unspecified)	.	.	.	.	.	?
CCCc1nc2ccccc2c(=O)n1/N=C/c1ccccc1O	13µM	.	.	.	.	.
COc1nc(-c2ccccc2)ccc1-c1noc(C)n1	31.6µM	?	.	.	.	?
CCOc1ccccc1NC(=O)CSc1ncnc2c1oc1ccccc12	.	0.63µM	.	.	.	.
CO[C@@H]1COC(=O)CC=C[C@@H](C)[C@@H]2C=C[C@H](O)[C@@H](COC(=O)[C@H](C)NC(=O)CC=C[C@H]1C)O2	.[11.4 µM]	/	.[11.4 µM]	/	.[11.5 µM]	/
C#C[C@]1(OC(C)=O)CCC2C3CCC4=CC(=O)CCC4C3CC[C@]21C (stereo partly specified)	.	/	/	/	.	/
O=C(O)c1cc(O)c2c(c1)[C@H]([C@H]1c3cc(C(=O)O)cc(O)c3C(=O)c3c(O[C@@H]4OC(CO)C(O)C(O)C4O)cccc31)c1cccc(O[C@@H]3OC(CO)C(O)C(O)C3O)c1C2=O (stereo partly specified)	3.2µM	/	/	/	.	/
Cc1ccc(-c2csc(NC(=O)c3ccno3)n2)cc1	25µM	.	20µM	.	.	.
CCOC(=O)N/N=C1/C[C@@H](O)[C@@H](O)[C@@H]2[C@@H]3C(=O)N(C[C@@H]4CCCO4)C(=O)[C@H]3CC[C@@H]12	.[11.4 µM]	/	.[11.4 µM]	/	.[11.5 µM]	/
